High-throughput results (PubChem)
Pf growth 48h: Primary qHTS for delayed death inhibitors of the malarial parasite plastid, 48 hour incubation. P. falciparum luciferase growth in erythrocytes, 48 h. Potency, µM (doses to about 28.7 µM), for inactives: at the highest dose activity change, negative = inhibition, actives largely listed as inhibitors. 310,000 tested, 5.9% active; further: potency means the concentration at half of the fitted maximal effect; on the % scale 0 is the no-effect control and ±100 the full control effect
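Firefly luciferase activity from engineered P. falciparum reports growth; inhibitors lower the luminescent signal. Cultures contained 2% hematocrit erythrocytes at 0.1% final parasitemia.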
AMA1-RON2 inh: qHTS for Inhibitors of AMA1-RON; Towards Development of Antimalarial Drug Lead: Primary Screen; Potency, µM (highest dose often 58.2 µM), for inactives: top-dose activity change, negative = inhibition, usual class: inhibitors; 360,000 tested, 0.2% active; AID 720542, 2013; AlphaScreen AMA1-biotinylated RON2 peptide binding;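 further: potency means the concentration at half of the fitted maximal effect; 0% = vehicle wells and -100% = peptide control; nearly all actives have a fitted effect of over 45% in size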
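AMA1 (3D7) with his tag at 25 nM final met compounds first, then biotinylated RON2 peptide at 25 nM; detection used donor plus acceptor beads, 10 µg/mL apiece, read by AlphaScreen after 30 min at room temperature.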
Pf growth 96h: Primary qHTS for delayed death inhibitors of the malarial parasite plastid, 96 hour incubation | P. falciparum luciferase reporter growth, 96 h | Potency, µM (series often up to 28.7 µM), for inactives: top-dose activity change, negative = inhibition, usual class: inhibitors | 320,000 tested, 6.9% active | AID 504834, 2011; further: potency means the concentration at half of the fitted maximal effect; on the % scale 0 is the no-effect control and ±100 the full control effect
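Cell-based qHTS: luciferase-tagged P. falciparum in erythrocytes (2% hematocrit, 0.05% parasitemia final) incubated with compounds for 96 hours, 37 C, 5% CO2; luciferase detection reagent then added and luminescence measured.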
Shiga toxin inh: A qHTS for Small Molecule Inhibitors of Shiga Toxin. 290,000 tested, 9.2% active. Vero cells, Shiga toxin protein synthesis inhibition reporter. inhibition, % at 38.7 µM. AID 2315, 2010; in the data active means inhibition mostly above about 28%, no sharp cut-off; inactive means mostly below about 43%; further: 0% is about no effect
HCV inh: qHTS Assay for Inhibitors of Hepatitis C Virus (HCV). 340,000 tested, 3.4% active. Potency, µM (titrated, usually from 41.8 µM), for the others: top-dose activity change, negative = inhibition, actives largely listed as inhibitors. Huh7.5.1 HCVcc-Cre infection, luciferase reporter, 44 h; further: potency means the concentration at half of the fitted maximal effect; on the % scale 0 is the no-effect control and ±100 the full control effect
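Infectious HCV cell culture screen: compound-treated cells (1,000/well, pre-plated 4 h) are infected with HCVcc-Cre at roughly 0.5 moi and grown 44 h. Infection is quantified by luciferase signal after 15 min substrate incubation at room temperature.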
CHX counter: Cycloheximide Counterscreen for Small Molecule Inhibitors of Shiga Toxin; cell reporter, cycloheximide protein synthesis inhibition counterscreen; max response, %; 300,000 tested, 12% active; in the data active means max response mostly above about 13%, no sharp cut-off; inactive means mostly below about 14%; further: read at 38.3 µM for the half of the compounds with a filed dose; 0% is about no effect
* = called active by the depositor; u = inconclusive; x = no result shown; + = active, no number; [ ] = another dose, or the depositor's remark. Compounds with a hit are over-represented: about 21% of the library has one in this group of screens. Unless noted, the call rests on the fitted dose curve; in most records, active means well fitted curve in the direction sought with a large enough effect; inconclusive means small, poorly fitted or top-dose-only effect, or another doubt; inactive means no such curve, though single readings can be large; an effect the other way counts as inactive or inconclusive.

SMILES	Pf growth 48h	AMA1-RON2 inh	Pf growth 96h	Shiga toxin inh	HCV inh	CHX counter
O=C(N/N=C/c1ccoc1)c1cccc([N+](=O)[O-])c1	18.3%	49.0%	12.2%	27.1	13.5%	22.5
CCCOc1ccc2c(c1)C(=NN=C(N)N)c1cc(OCCC)ccc1-2	0.657µM*	-3.7%	4.6%	-6.5	11.2µM*	-4.2
O=C(CCNS(=O)(=O)c1ccccc1)NCC1CCCCC1	29.1%	-2.5%	69.4%	x	u	x
O=C(/C=C/c1ccco1)Oc1cc(Br)cc(/C=N/NC(=O)c2ccccc2O)c1	1.85µM*	10.5%	29.7%	21.6	u	39.0*
COc1ccc(-c2ccc(C(C)=O)cc2)cc1C1C2C=CCC(C)C2C(=O)N1Cc1ccccc1 (centres undefined)	x	x	x	-6.0	x	6.3
N#CCC(CNc1ncc(C(F)(F)F)cc1Cl)OC(=O)c1ccc(Cl)cc1Cl (centres undefined)	2.94µM*	20.7%	2.33µM*	10.2	6.9%	7.9
CCN(CC)S(=O)(=O)c1cccc(NC(=O)CNc2cccc(S(=O)(=O)N3CCOCC3)c2)c1	u	1.3%	u	x	0.562µM*	x
CCOc1ccc2nc(NC(=O)c3ccc(S(=O)(=O)N4CCOCC4)cc3)sc2c1	-15.6%	-5.9%	31.3%	-10.3	15.5%	-1.2
Cc1cccc(NC(=O)CSc2nnc(-c3ccccc3C)o2)c1	500.0%	-3.3%	-24.6%	68.8*	u	36.9*
N#Cc1cc(N)ccc1-n1cccc1	40.3%	-3.1%	21.5%	-5.7	5.3%	-0.8
COC(=O)Nc1ccc2[nH]cc(CCNC(C)=O)c2c1	x	x	x	11.7	x	-6.2
CCC(C)c1ccc(NC(=S)NC2CCN(Cc3ccccc3)CC2)cc1 (centres undefined)	u	-21.2%	u	-8.2	10µM*	-5.6
CCOC(=O)[C@H]1[C@H]2COc3ccc(Br)cc3[C@H]2N2C(=O)CN(Cc3ccc(Cl)cc3)C(=O)[C@@]12C	x	0.0%	x	x	u	x
C[C@@]12C(=O)OC(=O)[C@]1(C)C1CCC2O1	2.94µM*	39.3%	1.85µM*	x	0.501µM*	x
Cn1c(C(=O)NCCc2c[nH]c3ccccc23)cc2sccc21	x	-19.9%	33.3%	89.3*	u	82.4*
CC1(C(=O)NS(=O)(=O)Cc2ccccc2C(F)(F)F)CCN1C(=O)Cc1ccccc1 (centres undefined)	x	8.4%	x	x	x	x
O=P(c1ccccc1)(c1ccccc1)c1nc(-c2ccccc2)oc1N1CCOCC1	u	-10.4%	u	0.5	-11.5%	-2.2
CCc1ccc(C(=O)NNc2ccccc2F)cc1	86.2%	0.0%	68.6%	70.9*	-2.0%	36.0*
CCn1c(O)c(/C=N/n2cnnc2)sc1=S	4.3%	41.8%	-8.8%	32.9	6.0%	-2.5
Cc1nn(C(=O)c2cccs2)c(N)c1-c1ccccc1	67.2%	-15.1%	-98.7%	67.8*	-14.3%	34.7*
O=[N+]([O-])c1ccc(N=NN(CCO)CCO)cc1	39.0%	-2.3%	33.7%	-10.8	-3.0%	4.3
CC(OC(=O)c1ccc(Br)o1)C(=O)NCC1CCCCC1 (centres undefined)	x	-8.3%	x	x	u	x
COc1ccccc1C(CC(=O)Nc1nccs1)c1ccco1 (centres undefined)	2.94µM*	-0.8%	6.57µM*	-2.8	-4.0%	1.3
CC(C)Nc1ncnc2c1ncn2[C@H]1CN(C2CCCC2)C[C@@H](CO)O1	x	5.6%	x	x	x	x
CN(C)/C=C1\C(=O)N(c2ccc(Cl)cc2)CS1(=O)=O	38.6%	-2.8%	127.3%	85.9*	16.4%	36.3*
SMILES	Pf growth 48h	AMA1-RON2 inh	Pf growth 96h	Shiga toxin inh	HCV inh	CHX counter
O=C(CSc1nncs1)N1c2ccccc2Sc2ccccc21	13.1µM*	0.2%	x	-23.0	-16.9%	-3.6
Oc1ccc(Nc2ncnc3ccccc23)cc1	4.3%	17.5%	137.0%	18.5	u	9.8
Cc1ccc(NC(=O)C2CCCN(S(=O)(=O)c3c(C)noc3C)C2)c(Br)c1 (centres undefined)	-4.2%	0.0%	5.86µM*	-6.0	u	-9.3
CC(=O)Nc1cccc(C(=O)N/N=C/c2c[nH]c3ccccc23)c1	25.4%	11.6%	2.33µM*	39.3	19.2%	12.6*
O=C(Nc1ccc2ccccc2n1)c1ccccc1Br	82.9%	0.7%	160.1%	131.2*	u	41.1*
Cc1cc(C)c(S(=O)(=O)c2cccc(Br)c2C)c(Cl)n1	0.0%	-1.6%	4.2%	1.6	6.4%	-4.1
Cc1nnc2c(SC(C)C)nc3ccccc3n12	-28.2%	-1.0%	347.5%	-3.3	u	-5.6
COc1ccccc1N1CCN(C(=O)CN(C)S(=O)(=O)c2ccc(C)cc2)CC1	x	6.3%	x	x	x	x
Cc1nn(Cc2ccccc2Cl)c2sc(C(=O)NCc3ccc4c(c3)OCO4)cc12	x	-11.4%	11.7µM*	-2.0	u	14.5
CCS(=O)(=O)N1CCN(C(=O)c2ccc3nc(C)c(N(C)C(=O)CCc4ccccc4)n3c2)CC1	x	-6.9%	x	x	x	x
COc1ccc2nc(NC(=O)CSc3nc(C)cc(=O)[nH]3)sc2c1	26.5%	-11.2%	x	31.1	3.4%	27.0*
O=C(COC(=O)c1c2c(nc3ccccc13)CCCC2)c1cccs1	u	-9.8%	u	45.8	u	23.1*
CC(=O)Nc1ccc(S(=O)(=O)c2cc(O)ccc2O)cc1	-2.2%	-10.8%	u	-2.1	17.5%	1.2
O=C(OCN1C(=O)c2ccccc2C1=O)c1cccc(OC(F)F)c1	12.5%	-4.5%	9.2%	-7.7	9.1%	-5.4
CC(C)C[C@H](NC(=O)[C@H](Cc1ccccc1)n1c(=O)[nH]c2ccccc2c1=O)C(=O)N1CCC[C@@H]1C(=O)O	-2.3%	-0.4%	-19.7%	-3.1	10.6%	-1.3
COC(=O)c1ccc(OCC(=O)c2ccc(C)c(C)c2)cc1	54.8%	-9.1%[2.32 µM]	-0.3%	81.6*	-17.1%	23.6*
CCOc1cc([N+](=O)[O-])cc(/C=N/NC(=O)c2c(-c3ccccc3)noc2C)c1O	17.7%	-36.2%	13.1µM*	-6.9	1.7%	11.6
CCS(=O)(=O)N1CCC(C(=O)NCCC2=CCCCC2)CC1	u	2.2%	u	-2.5	21.8%	13.7
COc1ccc(NC(=O)CN(C)C(=O)CN2C(=O)c3ccc([N+](=O)[O-])cc3C2=O)cc1	104.9%	-2.6%	34.5%	-5.9	x	-1.6
COc1ccc(CNC(=O)c2cc(-c3ccco3)on2)cc1	u	-4.4%	0.3%	10.8	-21.4%	9.4
Cc1cccc(NC(=O)C(c2ccccc2Cl)N2CCOCC2)c1 (centres undefined)	11.7µM*	-4.3%	14.7µM*	1.9	9.9%	10.8
